Screens as filed in PubChem.
Rows were chosen to be rich in hits. Some 2.4% of all compounds tested hit in one or more screens of this group.
POLH inh: inhibitors of human DNA polymerase eta; recombinant Pol eta, fluorescent DNA replication assay; Potency, µM (top dose mostly 114 µM), inactives show top-dose activity change, negative = inhibition, most hits filed as inhibitors; 390,000 compounds, 1.2% hits; AID 588591; further: on the % scale 0 is the no-effect control and ±100 the full control effect
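Pol eta at 10 nM preincubated with compounds 15 min at room temperature; reaction started with fluorescent substrate (50 nM final) and read kinetically at 0 and 10 min.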
POLB inh: DNA polymerase beta (human) inhibition. P06746. Pol beta primer extension/strand displacement, fluorescence kinetic. Potency, µM (highest dose often 114 µM), without a hit: at the top dose activity change, negative = inhibition, usual class: inhibitors. 340,000 compounds, 1.3% hits; further: on the % scale 0 is the no-effect control and ±100 the full control effect
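10 nM enzyme + cpd, 15 min RT; start with substrate 50 nM final; read 0 min and after 10 min RT. Corrected, normalized data; 4-parameter Hill curve fit.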
TDP1 inh: blocks human tyrosyl-DNA phosphodiesterase 1. Q9NUW8. recombinant TDP1, AlphaScreen DNA substrate cleavage. Potency, µM (titrated, usually from 130 µM), for the others: at the top dose activity change, negative = inhibition, usual class: inhibitors. 350,000 compounds, 0.28% hits. AID 485290; further: on the % scale 0 is the no-effect control and ±100 the full control effect; nearly all actives have a fitted effect of over 40% in size
Target sequence (Q9NUW8 whole entry, looked up): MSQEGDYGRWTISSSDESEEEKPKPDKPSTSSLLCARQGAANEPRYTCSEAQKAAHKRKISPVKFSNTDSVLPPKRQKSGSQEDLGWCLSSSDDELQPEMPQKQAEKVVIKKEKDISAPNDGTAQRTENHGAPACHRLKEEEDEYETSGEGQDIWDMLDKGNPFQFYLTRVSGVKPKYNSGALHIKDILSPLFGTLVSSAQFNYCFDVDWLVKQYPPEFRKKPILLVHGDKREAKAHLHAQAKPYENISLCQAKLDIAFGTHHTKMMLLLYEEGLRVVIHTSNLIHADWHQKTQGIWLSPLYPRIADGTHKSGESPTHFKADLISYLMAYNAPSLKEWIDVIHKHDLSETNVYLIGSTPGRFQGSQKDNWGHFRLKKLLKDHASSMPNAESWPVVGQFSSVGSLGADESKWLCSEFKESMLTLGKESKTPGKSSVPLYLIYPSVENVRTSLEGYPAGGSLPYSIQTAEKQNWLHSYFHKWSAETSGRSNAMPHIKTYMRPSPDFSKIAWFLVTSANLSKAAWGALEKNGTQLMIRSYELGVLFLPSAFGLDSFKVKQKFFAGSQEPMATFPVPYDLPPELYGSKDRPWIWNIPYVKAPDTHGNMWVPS
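Compounds were preincubated with Tdp1 (1 nM final) for 15 min at room temperature before substrate (15 nM final) started a 5 min reaction; beads (10 ug/ml final) were then added for 10 min before AlphaScreen detection.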
FEN1 inh: blocks human flap endonuclease 1 | P39748 | Potency, µM (titrated, usually from 114 µM), for inactives: at the highest dose activity change, negative = inhibition, usual class: inhibitors | Recombinant FEN1 flap cleavage, fluorescence, 15 min | 390,000 compounds, 0.35% hits; further: on the % scale 0 is the no-effect control and ±100 the full control effect; nearly all actives have a fitted effect of over 65% in size
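Steps: FEN1 (10 nM) dispensed; compound added by pin tool; 15 min at room temperature; substrate added to 50 nM final; reads at 0 min and 15 min; data normalized and fitted (four-parameter Hill).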
POLI inh: blocks human DNA polymerase iota activity | Potency, µM (titrated, usually from 115 µM), without a hit: top-dose activity, negative = inhibition, most hits filed as inhibitors | Q9UNA4 | Pol iota fluorescent replication assay, 10 min | 390,000 compounds, 1% hits
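Pol iota at 10 nM preincubated 15 min with compounds at room temperature; reaction started with fluorescent substrate, 50 nM final. Fluorescence read kinetically at 0 and 10 min; buffer-only wells as negative control.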
Pol kappa inh: blocks human DNA polymerase kappa activity. purified Pol kappa, fluorescent DNA synthesis assay, 10 min. 400,000 compounds, 0.53% hits. Potency, µM (titrated, usually from 107 µM), without a hit: at the top dose activity, negative = inhibition, actives largely listed as inhibitors; further: on the % scale 0 is the no-effect control and ±100 the full control effect
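10 nM Pol kappa was preincubated with compounds for 15 min at room temperature. Reaction started with 50 nM (final) substrate. Fluorescence read kinetically at 0 and 10 min.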
Active calls of the source: *; ? = inconclusive; nt = no result shown; [ ] = remark or other dose. The call rests on the fitted dose curve; in most records, active means well fitted curve in the direction sought with a large enough effect; inconclusive means small, poorly fitted or top-dose-only effect, or another doubt; inactive means no such curve, though single readings can be large; an effect the other way counts as inactive or inconclusive. Potency means the concentration at half of the fitted maximal effect.

SMILES	POLH inh	POLB inh	TDP1 inh	FEN1 inh	POLI inh	Pol kappa inh
O=C1NC(=Nc2ccc(O)cc2)S/C1=C\C=C\c1ccco1	32µM*	20µM*	-11%	-15%	?	-44%
Cc1ccc(NC(=S)N/N=C/c2ccc([N+](=O)[O-])s2)cc1	-19%	-9%	0%	-17%	9%	-6%
O=c1oc2ccc(F)cc2c2c1C1O[C@](c3ccsc3)(Cc3c1ccc1ccccc31)O2	nt	10µM*	nt	nt	nt	nt
COc1cccc(N2[C@@H](CC(C)=O)c3ccc(/C=C/C(C)=O)cc3S2(=O)=O)c1	?	nt	nt	-5%	20µM*	-4%
COc1cc(OC)cc(C(=O)N[C@H](C(=O)OCC(=O)Nc2sccc2C#N)C(C)C)c1	50µM*	?	0%	-7%	?	?
CCc1ccc(NC(=O)c2ccc(F)c(S(=O)(=O)NCc3ccc(Cl)c(Cl)c3)c2)cc1	-16%	9%	5%	-6%	-1%	-20%[60.1 µM]
COc1cc(NC(=O)CSc2nnc3c(n2)[nH]c2ccc(S(=O)(=O)NC(C)C)cc23)cc(OC)c1OC	18µM*	?	-12%	11%	45µM*	?
Cc1c(Br)cc(C(=O)NCc2ccco2)c(C)c1C	?	22µM*	2%	12%	?	-27%
O=C1N=C(N2CCN(c3ccccc3)CC2)S/C1=C\c1ccco1	?	13µM*	-5%	2%	45µM*	-20%[60.1 µM]
Cc1cc(N)c2ccccc2[n+]1CCCCCCCCCCCCCC[n+]1c(C)cc(N)c2ccccc21	?	10µM*	24%[56.1 µM]	nt	-123%[58.9 µM]	nt
Cc1ccc(/C(N)=N/OC(=O)c2cccs2)cc1	-14%	-14%	0%	5%	13%	-6%
Cc1cccc(N(C)C(CNS(=O)(=O)c2ccccc2)c2ccccc2)c1 (configuration not stated)	nt	3%	5%	-20%	5%	-10%
CCN(C(=O)Cn1cnc2onc(-c3ccc(F)cc3)c2c1=O)c1ccc(OC)cc1	-14%	-16%	4%	-2%	11%	-8%
Cc1ccc([C@@H]2CC=C(C(=O)O)[C@H](c3ccc(Br)cc3)N2S(=O)(=O)c2ccc(C)cc2)cc1	?	nt	0%	-3%	?	-5%
CCOC(=O)c1nn(-c2ccc(OC)cc2)c(=O)c2c(NC(=O)Cc3ccccc3)scc12	nt	nt	-1%	nt	nt	nt
Cc1cccc(NC(=O)CN2CCN(C(=O)c3ccc(OCc4cn5ccccc5n4)cc3)CC2)c1C	-9%	nt	45µM*	20%	?	-39%
O=c1[nH]/c(=C/c2ccc3c(c2)OCO3)c(=O)[nH]/c1=C\c1ccc2c(c1)OCO2	nt	nt	nt	-13%	-16%	0%
O=S1(=O)N=C(Oc2ccccc2-c2ccccc2)c2ccccc21	nt	nt	2%	nt	nt	nt
COc1ccc(OCC(=O)Nc2cc(NC(=O)COc3ccc(OC)cc3)cc(C(=O)O)c2)cc1	3%	-1%	nt	19%	?	-16%
CNC1CCCN(c2c(F)cc3c(=O)c(C(=O)O)cn(C4CC4)c3c2OC)C1 (configuration not stated)	nt	nt	nt	nt	nt	-3%[19.4 µM]
COc1ccc(OC)c(NC(=O)CSC2=Nc3ccccc3C3=NC(CC(=O)NCc4ccc5c(c4)OCO5)C(=O)N23)c1 (configuration not stated)	-13%	13%	-1%	?	?	-2%[60.1 µM]
CCN(CC)S(=O)(=O)c1ccc2nc(NC(=O)c3cccnc3)sc2c1	-3%	34%	3%	-9%	-1%	-8%[60.1 µM]
CNC(=O)c1ccsc1NC(=O)c1sc2ccccc2c1Cl	?	14µM*	-5%	-9%	?	?
CCOCCCNC(=O)C(=O)Nc1c2c(nn1-c1ccc(OC)cc1)CSC2	10%	-15%	8%	22%	2%	-9%[60.1 µM]
O=C(OCc1cc(=O)n2c(n1)sc1ccccc12)c1cccc(O)c1	?	22µM*	?	-11%	45µM*	50µM*
SMILES	POLH inh	POLB inh	TDP1 inh	FEN1 inh	POLI inh	Pol kappa inh
O=C(N/N=C\C=C\c1ccco1)c1cncc(Br)c1	?	?	nt	-15%	20µM*	89µM*
COc1cc(/C=C2/SC(=S)N(CCC(=O)Nc3ccc(C(=O)O)cc3)C2=O)cc(OC)c1OC	56µM*	4%	5%	-17%	-10%	-21%
O=C(O)CC[C@H](NC(=O)c1ccccc1C(=O)O)C(=O)O	-3%[57.1 µM]	15%[57.1 µM]	6%[56.1 µM]	nt	9%[58.9 µM]	nt
CCC(C)NC(=O)c1cc2c(Cl)nc3ccc(C)cc3c2s1 (configuration not stated)	6%	3%	1%	-4%	9%	-7%
O=C(/C=C/c1ccco1)OCc1nnc(-c2ccc(Cl)cc2)o1	-12%	35µM*	nt	-6%	?	-22%
Cc1noc(C)c1-c1nc(Nc2ccncc2)c2ccccc2n1	nt	nt	28µM*	nt	nt	-6%[60.1 µM]
CCOC(=O)c1ccc2c(c1)C1C=CCC1C(C(=O)O)N2 (configuration not stated)	nt	4µM*	0%	nt	nt	nt
COc1ccc(CCn2c(NN=C(C)C)nc3c2c(=O)[nH]c(=O)n3C)cc1	0%	0%	nt	?	?	-24%
Cc1ccc(NC(=O)/C(C#N)=C\c2ccc(-c3ccc(Cl)cc3)o2)c(C)c1	-6%	4%	2%[12.3 µM]	-14%	2%	-23%
COc1ccccc1-c1nn2c(-c3ccco3)nnc2s1	-10%	14µM*	nt	-30%	?	-15%
COc1ccc(S(=O)(=O)n2nc(OC(C)=O)cc2N)cc1	7%	?	3%	45µM*	?	-32%
C=C[C@@H](C1=CC(=O)C(OC)=C(OC)C1=O)c1ccccc1	nt	nt	9%	nt	nt	nt
Cn1c(C=O)c(C#Cc2ccccc2)c2ccccc21	-11%	nt	20µM*	5%	18%	-11%
Cc1cccc(NC(=O)/C=C/c2cccs2)n1	9%	50µM*	0%	2%	-7%	?
O=C(O)CCc1ccc(-c2cccs2)n1NC(=O)c1ccc(O)cc1	89µM*	?	0%	-2%	?	?
O=C(CCCn1c(=O)c2ccccc2n(CC(=O)Nc2ccc(F)cc2F)c1=O)NCc1ccccc1Cl	-9%	-3%	5%	-9%	-27%	-1%
